These results are taken from PubChem BioAssay (NCATS).

SMILES strings stand for the structures. Inconclusive results are not listed. Activity calls are given as the source filed them. The call rests on the fitted dose curve; in most records, active means well fitted curve in the direction sought with a large enough effect; inconclusive means small, poorly fitted or top-dose-only effect, or another doubt; inactive means no such curve, though single readings can be large; an effect the other way counts as inactive or inconclusive.

Assay [1] is described as follows: P-glycoprotein substrates identified in KB-8-5-11 adenocarcinoma cell line, qHTS therapeutic library screen (AID 1346987). Further: potency means the concentration at half of the fitted maximal effect; nearly all actives have a fitted effect of over 65% in size. In outline: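 KB-8-5-11: colchicine-selected sub-line of KB-3-1 over-expressing P-gp; assay medium lacked colchicine. 72 h drug exposure at 37 degree C, CellTiter-Glo.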
A general note: qHTS replaces the single test concentration by a dilution series.

The test system of assay [2] is Zika virus NS2B-NS3 protease (unlinked complex). Put plainly: Primary screen GU Rhodamine qHTS for Zika virus inhibitors: Unlinked NS2B-NS3 protease assay (AID 1347159). Further: nearly all actives have a fitted effect of over 60% in size. In outline: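 Percent inhibition derives from the 15-min fluorescence change (ex 480, em 540 nm), normalized to no-enzyme and no-inhibitor wells. Reactions contained 25 nM NS2B-NS3 complex and 1.5 microM substrate in 10 mM Tris-HCl pH 8.0.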

The subject of assay [3] is Zika virus NS2B-NS3 protease (linked construct). Put plainly: Primary screen NINDS Rhodamine qHTS for Zika virus inhibitors (AID 1347160). Further: nearly all actives have a fitted effect of over 55% in size. In outline: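 In 10 mM Tris-HCl pH 8.0 containing 0.01% Tween 20, linked NS2B-NS3 protease (25 nM final) is exposed to test compounds for 15 min. Cleavage of 1.5 microM Rhodamine110 substrate is tracked by fluorescence over 15 min.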

For assay [4], the target named is Calcium and integrin-binding protein 1 (Homo sapiens) (UniProt Q99828). In words: Primary qHTS for Identification of Calcium Integrin Binding Protein 1 (CIB1) Competitor (AID 1508620). Further: top concentration of the series differs between compounds. The gist of the method: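 Fluorescence polarization competition: GST-tagged CIB1 (1 uM final) preincubated with compound 15 min at room temperature, then FITC-labelled alphaIIb peptide (100 nM final) added. After 15 min at room temperature, polarization read at Ex 480/Em 540.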
Sequence of Calcium and integrin-binding protein 1 (Homo sapiens) (Q99828 whole entry, looked up): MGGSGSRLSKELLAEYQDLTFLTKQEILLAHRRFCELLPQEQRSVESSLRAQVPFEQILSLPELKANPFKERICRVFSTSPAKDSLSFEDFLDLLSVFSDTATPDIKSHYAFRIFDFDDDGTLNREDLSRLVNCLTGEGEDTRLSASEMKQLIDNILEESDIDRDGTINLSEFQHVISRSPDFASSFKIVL

Assay [5] can be described thus: Primary qHTS for inhibitors of nuclear receptor binding SET domain protein 2 (NSD2) in an isogenic RCH-ACV NSD2 p.E1099K mutant (9B) (AID 1645876). Further: potency means the concentration at half of the fitted maximal effect; nearly all actives have a fitted effect of over 70% in size.
Assay [6] is described as follows: Primary qHTS for inhibitors of nuclear receptor binding SET domain protein 2 (NSD2) in an RCH-ACV wild type WT cells (2C) (AID 1645877). Further: potency means the concentration at half of the fitted maximal effect; nearly all actives have a fitted effect of over 70% in size.
Assay [7] concerns the target Glutathione peroxidase 1 (Homo sapiens) (UniProt P07203). Put plainly: Primary qHTS Assay for Inhibitors of Recombinant Selenoprotein Glutathione Peroxidase 1 (GPX1) (AID 1845191). Further: nearly all actives have a fitted effect of over 65% in size. In outline: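 GR-coupled assay: compounds preincubated 30 min at room temperature with GPX1, then reaction started with CHP; final 10 nM GPX1, 1 mM GSH, 0.5 mM CHP, 0.5 mM NADPH, 100 nM GR, 0.01% BSA, pH 7.5 Tris buffer. NADPH fluorescence (340/450 nm) read at 0 and 15 min.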

Assay [8] addresses Phospholipid hydroperoxide glutathione peroxidase GPX4 (Homo sapiens) (UniProt P36969). In words: Primary qHTS Assay for Inhibitors of Recombinant Selenoprotein Glutathione Peroxidase 4 (GPX4) (AID 1845192). Further: nearly all actives have a fitted effect of over 65% in size. Particulars: outcome: dose series up to 50 µM unless noted. The gist of the method: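 GR-coupled assay: recombinant GPX4 preincubated 30 min with compound at room temperature; final 200 nM GPX4, 1 mM GSH, 0.5 mM cumene hydroperoxide, 0.5 mM NADPH, 100 nM GR, 0.01% BSA, pH 7.5 Tris. NADPH fluorescence (340/450 nm) read at 0 and 15 min.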

Assay [9] addresses Luciferin 4-monooxygenase (Photinus pyralis) (UniProt P08659). Put plainly: Primary firefly luciferase (FLuc) qHTS assay for identification of artifact compounds. (AID 1845220). Further: nearly all actives have a fitted effect of over 60% in size. In outline: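 Enzymatic FLuc inhibition assay: compounds pre-exposed to luciferin/ATP (10 uM each) for 15 min, then purified P. pyralis enzyme at 10 nM added. Read-out: luminescence at 5 min.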
A short description of assay [10]: Primary fluorescence-based thiol-reactive (MSTI) qHTS assay for identification of artifact compounds. (AID 1845221). Further: nearly all actives have a fitted effect of over 65% in size. Further: potency means the concentration at half of the fitted maximal effect. In outline: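 Curve-fitted percent inhibition (4-parameter Hill) derived from fluorescence, Ex 525/Em 598 nm, scaled with Acetyl-MSTI and MSTI; 1 h incubation at room temperature.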
Assay [11] deals with Nanoluciferase (engineered Oplophorus gracilirostris luciferase). Put plainly: Primary Nanoluciferase (NLuc) qHTS assay for identification of artifact compounds. (AID 1845222).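 Further: NLuc secreted into diluted conditioned medium of S16 cells.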 In outline: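 S16 cell supernatant NLuc, 1:55; cpds qHTS; 15 min RT dark; Nano-Glo substrate 1:100, 5 min; luminescence; Hill fit of % inhibition.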
Assay [12] concerns C33A. Put plainly: Primary qHTS to identify gynecologic anti-cancer compounds using libraries of approved drugs and bioactive compounds (AID 1345084). Further: nearly all actives have a fitted effect of over 55% in size. Further: potency means the concentration at half of the fitted maximal effect. The following applies: Gynecologic cancer cell panel viability, ATPlite luminescence, 48 h; series mostly up to 57.5 µM. In outline: (§1)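 Cytotoxicity screen measuring ATP content by luciferase luminescence. Each compound is applied at five concentrations for 48 h at 37 C with 5% CO2.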

The subject of assay [13] is CASKI. The description is as above. Particulars: Gynecologic cancer cell panel viability, ATPlite luminescence, 48 h; series mostly up to 57.5 µM. In outline: as §1
(Cellular ATP, detected with luciferase, serves as a proxy for viable cell number.)

Assay [14] has as its system Es-2. Described as above. Particulars: Gynecologic cancer cell panel viability, ATPlite luminescence, 48 h; series mostly up to 57.5 µM. In outline:
as §1

In assay [15] the test system is HeLa. The description is as above. Particulars: Gynecologic cancer cell panel viability, ATPlite luminescence, 48 h; series mostly up to 57.5 µM. The gist of the method: as §1
Assay [16] relates to Hek293T. Described as above. The following applies: Gynecologic cancer cell panel viability, ATPlite luminescence, 48 h, control line for the selectivity index; series mostly up to 57.5 µM. The gist of the method:
as §1

Assay [17] relates to JEG-3. Described as above. The following applies: Gynecologic cancer cell panel viability, ATPlite luminescence, 48 h; series mostly up to 57.5 µM. The gist of the method:
as §1

Assay [18] relates to OV90. Described as above. Particulars: Gynecologic cancer cell panel viability, ATPlite luminescence, 48 h; series mostly up to 57.5 µM. The gist of the method:
as §1

The subject of assay [19] is Tov112D. The description is as above. Particulars: Gynecologic cancer cell panel viability, ATPlite luminescence, 48 h; series mostly up to 57.5 µM. In outline: as §1

Sequence of Phospholipid hydroperoxide glutathione peroxidase GPX4 (Homo sapiens) (P36969 whole entry, looked up): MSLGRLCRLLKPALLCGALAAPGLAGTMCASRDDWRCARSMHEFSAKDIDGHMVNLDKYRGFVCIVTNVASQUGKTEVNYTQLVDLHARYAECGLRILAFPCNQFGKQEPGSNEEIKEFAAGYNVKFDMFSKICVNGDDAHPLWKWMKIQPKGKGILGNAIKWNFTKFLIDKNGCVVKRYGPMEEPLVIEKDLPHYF
Sequence of Glutathione peroxidase 1 (Homo sapiens) (P07203 whole entry, looked up): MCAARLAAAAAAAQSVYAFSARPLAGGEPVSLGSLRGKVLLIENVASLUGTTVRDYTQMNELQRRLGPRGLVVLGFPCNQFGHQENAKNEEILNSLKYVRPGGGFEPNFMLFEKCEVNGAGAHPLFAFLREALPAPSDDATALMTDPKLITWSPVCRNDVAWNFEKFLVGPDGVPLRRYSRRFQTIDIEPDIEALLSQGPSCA

Regarding `CCC(=O)Nc1cccc(Oc2nc(Nc3ccc(N4CCN(C)CC4)cc3OC)ncc2Cl)c1`, the Potency was 16.4 µM (active) in assay [1], 16.3 µM (active) in [5], 14.5 µM (active) in assay [6] and 1.89 µM (active) in [10]. Besides, the Potency result in assay [2], in assay [3], in assay [7], in [8], in [9] and in [11] was “inactive” in each case. Also, the Potency result in [12], in [13], in assay [14], in assay [15], in assay [16] and in assay [17] was “inactive” throughout. Besides, the Potency entry in assay [18] and in [19] was “inactive” each time. Further, in assay [4], the result was inactive.

For `CCN(CC)Cc1cccc(/C=C/c2nc3ccc(F)cc3c(=O)n2-c2ccccc2Cl)n1`, the Potency result in assay [2], in assay [3], in assay [7], in assay [8], in [9] and in assay [10] was “inactive” each time. Also, the Potency entry in assay [11], in assay [12], in assay [13], in assay [14], in assay [15] and in [16] was “inactive” throughout. Besides, the Potency entry in assay [17] is “inactive”. The result in assay [4] was inactive. For the same molecule, the Potency in assay [5] is 14.5 µM (active); in assay [6], 12.9 µM (active).

`C=C1C(=O)O[C@@H]2/C=C(/C)CC3C=C(C[C@H](OC(=O)/C(C)=C\C)[C@@H]12)C(=O)O3` (stereo partly specified): the Potency result in assay [2], in [3], in assay [7], in [8], in assay [9] and in [11] was “inactive” throughout. Besides, the Potency entry in assay [12], in [13], in assay [14], in assay [15], in assay [17] and in [18] was “inactive” each time. Also, in [19], the Potency entry was “inactive”. Further, the outcome in assay [4] was inactive. In addition, the figures for the Potency in assay [5] and in [6] were 16 µM (active) and 3.58 µM (active), respectively.

As to `Cc1c(C(=O)NCCCO)cnn1-c1nc(-c2cccc(C(F)(F)F)c2)cs1`, the Potency result in assay [2], in assay [3], in assay [7], in assay [8], in [9] and in assay [10] was “inactive” throughout. The Potency result in assay [11], in assay [12], in [14], in assay [15], in assay [16] and in assay [17] was “inactive” each time. Also, the Potency result in [18] and in assay [19] was “inactive” throughout. Moreover, the outcome in [4] was inactive. In addition, the Potency in assay [5] and in assay [6] was 25.8 µM (active) each time.

Consider `C[C@@H](CN1CCC(n2c(=O)[nH]c3cc(Cl)ccc32)CC1)NC(=O)c1ccc2ccccc2c1`, for which the Potency is 18.4 µM (active) in assay [1], 10.3 µM (active) in assay [5] and 16.3 µM (active) in assay [6]. In addition, the Potency result in assay [3], in assay [8], in assay [9], in [10], in [11] and in assay [12] was “inactive” in each case. For the same molecule, the Potency result in assay [13], in assay [14], in assay [15], in [16], in assay [17] and in assay [19] was “inactive” throughout. For the same molecule, the outcome in [4] was inactive.

As for `COc1ccc2c(c1)CN(C(=O)CCN1CCC(Cc3ccccc3)CC1)CCS2`, the Potency in assay [1] is 6.32 µM (active); in assay [5], 11.2 µM (active); in assay [6], 10 µM (active); in assay [18] it was 6.31 µM (active). Also, the Potency result in assay [2], in assay [3], in assay [8], in assay [9], in assay [10] and in assay [12] was “inactive” each time. Further, the Potency entry in assay [13], in assay [14], in [15], in assay [16], in assay [17] and in assay [19] was “inactive” in each case. Moreover, the outcome in assay [4] was inactive.
